Compound activity (PubChem)
Hits are enriched below; roughly 12% of the tested compounds scored in any of these assays.
PLK1 PBD block – PLK1 (human) polo-box domain binding inhibition; P53350; Plk1 PBD binding of FITC phosphopeptide, fluorescence polarization; Potency, µM, for the others: max response, negative = inhibition, hits mostly inhibitors; 2.8% of 360,000 active; AID 720504; note: potency is the fitted concentration of half-maximal effect; series mostly up to about 57 µM; % is set by controls: 0 for no effect and ±100 for the full control effect; nearly all actives have a fitted effect of over 65% in size
Target sequence (P53350 whole entry, looked up, the tested form may be a part): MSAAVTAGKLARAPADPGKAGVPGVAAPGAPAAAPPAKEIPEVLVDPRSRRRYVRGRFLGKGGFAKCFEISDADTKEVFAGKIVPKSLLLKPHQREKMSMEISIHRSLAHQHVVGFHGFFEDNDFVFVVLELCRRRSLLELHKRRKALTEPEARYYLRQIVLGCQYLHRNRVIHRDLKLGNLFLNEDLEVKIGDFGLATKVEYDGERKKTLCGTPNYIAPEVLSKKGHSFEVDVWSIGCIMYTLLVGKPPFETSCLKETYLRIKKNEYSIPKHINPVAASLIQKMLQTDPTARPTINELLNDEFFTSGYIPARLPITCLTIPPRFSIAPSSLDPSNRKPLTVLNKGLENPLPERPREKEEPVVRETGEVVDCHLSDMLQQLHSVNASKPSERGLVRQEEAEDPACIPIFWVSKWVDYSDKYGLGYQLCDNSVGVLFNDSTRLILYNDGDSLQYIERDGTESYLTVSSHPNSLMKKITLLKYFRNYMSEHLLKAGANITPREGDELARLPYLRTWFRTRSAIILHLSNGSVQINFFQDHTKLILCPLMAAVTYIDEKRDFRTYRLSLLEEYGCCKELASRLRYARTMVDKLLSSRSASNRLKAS
PI5P4K alpha inh – blocks human PI5P4K alpha kinase activity; P48426; 1.2% of 330,000 active; max response, %; PI5P4Kalpha enzyme, ADP-Glo luminescence, 60 min; hits give low values; active = max response of -50% or lower; inconclusive = between -30% and -50%; inactive = -30% or higher; note: value at the top dose of about 77 µM; % is set by controls: 0 for no effect and ±100 for the full control effect
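Luminescence from ADP-Glo served as readout of PI5P4Kalpha activity in a qHTS format. Reaction: enzyme, substrate, compound, ATP at 5 microM final, 60 min at RT.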
BAZ2B block – BAZ2B (human) inhibition. Q9UIF8. AlphaScreen BAZ2B-H3K14Ac peptide displacement. Potency, µM (doses to about 114 µM), for inactives: at the top dose activity change, negative = inhibition, usual class: inhibitors. 4.4% of 360,000 active. AID 504333; note: potency is the fitted concentration of half-maximal effect; % is set by controls: 0 for no effect and ±100 for the full control effect; nearly all actives have a fitted effect of over 60% in size
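AlphaScreen luminescence quantifies BAZ2B engagement of H3K14Ac peptide; the protein and biotinylated peptide are both at 50 nM final, buffer PBS pH 7.4 with 0.01% Tween-20, all steps at room temperature.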
JMJD2A Tudor – JMJD2A Tudor domain (human) inhibition; O75164; AlphaScreen JMJD2A-Tudor / H3K4me3 peptide binding; Potency, µM (titrated, usually from 114 µM), inactives show top-dose activity change, negative = inhibition, actives largely listed as inhibitors; 4.4% of 390,000 active; note: potency is the fitted concentration of half-maximal effect; % is set by controls: 0 for no effect and ±100 for the full control effect; nearly all actives have a fitted effect of over 50% in size
G9a inh – inhibitors of human histone lysine methyltransferase G9a | G9a H3K9 monomethylation, AlphaScreen, 2 h | Potency, µM (top dose mostly 102 µM), for inactives: top-dose activity, negative = inhibition, hits mostly inhibitors | 8.8% of 350,000 active | AID 504332; note: potency is the fitted concentration of half-maximal effect; % is set by controls: 0 for no effect and ±100 for the full control effect; nearly all actives have a fitted effect of over 75% in size
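Enzyme 20 nM + cpd, 15 min RT; add b-H3K9 pep 500 nM / SAM 20 uM; 2 h RT; anti-H3K9me1 Ab 0.5 ug/mL + SA donor / anti-rabbit acceptor beads 20 ug/mL each, 10 min; AlphaScreen read.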
HP1b chromo inh – inhibitors of HP1-beta chromodomain binding to methylated histone tails. P83916. AlphaScreen HP1-beta / biotin-H3K9me3 peptide binding. Potency, µM (doses to about 114 µM), without a hit: at the highest dose activity change, negative = inhibition, usual class: inhibitors. 0.56% of 390,000 active. AID 540317; note: potency is the fitted concentration of half-maximal effect; nearly all actives have a fitted effect of over 70% in size
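AlphaScreen: HP1-beta (50 nM) preformed 30 min with biotin-H3(1-18)K9me3 peptide (50 nM) in PBS pH 7.4, 0.01% Tween-20. Compound added for 30 min at RT, then streptavidin donor/nickel chelate acceptor beads (10 ug/mL) for 30 min.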
The depositor's hits bear a star; ? = inconclusive; . = no result shown; [ ] = dose if it differs, or a comment. Unless noted, calls come from the whole dose curve; as a rule, active = well fitted curve in the direction sought with a large enough effect; inconclusive = small, poorly fitted or top-dose-only effect, or another doubt; inactive = no such curve, though single readings can be large; an effect the other way counts as inactive or inconclusive.

SMILES | PLK1 PBD block | PI5P4K alpha inh | BAZ2B block | JMJD2A Tudor | G9a inh | HP1b chromo inh
COc1cccc(CNC(=O)C2CCN(S(=O)(=O)c3c(C)noc3/C=C/c3cccs3)CC2)c1 | . | . | . | -14% | 10%[59 µM] | 22%
CC(=O)C1=C(O)C(=O)N(c2ccc(Br)cc2)C1c1ccc(Br)cc1 (centres undefined) | -14% | -5 | ? | -11% | 50µM* | 13%
CN(C)CC(C)(C)CNC(=O)C1CCN(Cc2ccccc2O)CC1 | -1% | -5 | 56µM* | 6.3µM* | 10µM* | ?
CSc1nnc(C)c(/C=C/NOCc2cccc(F)c2)n1 | 0% | -1 | ? | -26% | 22µM* | 5%
CSc1ccccc1C(=O)C1CCCN(C(=O)c2cncs2)C1 (centres undefined) | 13µM* | -28 | -17% | 20µM* | -19% | 17%
O=C(NC(NC(=S)Nc1ccccc1C(=O)O)C(Cl)(Cl)Cl)c1ccco1 (centres undefined) | 21µM* | -21 | -2% | 79µM* | 10µM* | -27%
Cc1ccc(N2CCN(/N=C/c3ccccc3[N+](=O)[O-])CC2)cc1 | -1% | -4 | ? | ? | 7.9µM* | ?
CCCn1c2ccccc2c2cnn(CC(=O)NCC3CCN(Cc4ccc(F)cc4)CC3)c(=O)c21 | . | . | -7% | -30% | -7%[59 µM] | -21%
O=C(Cc1cccc(NC(=O)C2CCCN(C(=O)C3CCCC3)C2)c1)Nc1cccc(C(=O)N2CCCCC2)c1 (centres undefined) | -4% | -3 | . | -21% | . | 21%
S=C(NCc1ccccc1)Nc1ccc(Cl)cc1 | 5% | 2 | 0% | 6% | -5% | 44%
CCOc1ccc(C(=O)N/N=C/c2cc(Cl)ccc2[N+](=O)[O-])cc1 | 0% | 1 | 56µM* | ? | -45%[59 µM] | -11%
Cc1cccn2c(CNCCc3ccco3)c(C(=O)N3CCOCC3)nc12 | -2% | -1 | -20% | -10% | . | 6%
CC1(C)CC(=O)C2=C(C1)N1C(=C(C#N)C2c2ccc(Cl)cc2)N=C(N)c2ccccc21 (centres undefined) | -5% | -9 | 50µM* | ? | ? | 13%
O=C(Nc1ccc(N2CCOCC2)cc1)Nc1ccc(Cl)c(Cl)c1 | -5% | . | -10% | -32% | 7.1µM* | 20%
COc1ccc(-c2nc(CSCC(=O)NC3CC3)c(C)o2)cc1OC | -10% | 1 | -2% | -23% | -5% | 22%
CC(=O)c1c(C)[nH]c(C(=O)OCC(=O)N2CCc3ccccc3C2)c1C | 6% | 1 | ? | -3% | 9%[12.7 µM] | 19%
COc1cc(OC)c2ccc(=O)oc2c1C(CC(=O)N1CCOCC1)c1ccc2c(c1)OCO2 (centres undefined) | 6% | 0 | -7% | -17% | 11%[59 µM] | 2%
COc1ccc2oc(=O)cc(CN3CCN(C(=O)c4ccccc4)CC3)c2c1 | . | . | -4% | -4% | ? | 15%
N#CCCCN1C(=O)C(=C(C#N)C#N)c2ccccc21 | 5.3µM* | -3 | -29% | -25% | ? | 41%
Cc1ccccc1-c1nn2c(=O)cc(CN3CCN(C(=O)c4ccccc4Br)CC3)nc2s1 | . | . | 2% | -23% | -7%[59 µM] | 33%[57 µM]
Cc1ccc(NCC(=O)N=Nc2c(O)[nH]c3ccc([N+](=O)[O-])cc23)cc1 | -22% | ? | -15% | -25% | . | 41%
O=C(COC(=O)c1nc(Cl)ccc1Cl)c1ccc[nH]1 | 0% | ? | ? | -16% | -29% | 13%
CC1=NN(c2ccc(Cl)cc2)C(=O)/C1=C\c1cccn1-c1ccc(S(N)(=O)=O)cc1 | -16% | -1 | 10µM* | 22µM* | 10µM* | ?
CCOC(=O)C1=C(O)C(=O)N(Cc2cccnc2)C1c1ccc(C)cc1 (centres undefined) | -5% | 0 | -28% | -11% | 36%[12.7 µM] | 39%
CN(C)c1ccc(CNC(=O)C2CCN(Cc3cc4ccccc4n3Cc3ccccc3)CC2)cc1 | . | . | 3.5µM* | 11µM* | 11µM* | -22%
Cc1cc(C)n(CC(=O)Nc2cc(F)ccc2F)c(=O)c1C#N | . | . | -12% | -11% | 0%[59 µM] | 18%
CC(=O)Nc1cccc(NC(=O)c2cc(-c3cccnc3)nc3ccc(Cl)cc23)c1 | 9% | 10 | -36% | -26% | ? | 16%
COc1ccccc1NCCC(=O)OCC(=O)Nc1cc([N+](=O)[O-])ccc1F | -6% | -3 | . | ? | . | -17%
O=C(O)C(Cc1ccccc1)N1C(=O)/C(=C/c2cccc3ccccc23)SC1=S (centres undefined) | . | . | 56µM* | . | ? | .
Cc1ccc(C(C)C)c(OCC(O)CN2CCOCC2)c1 (centres undefined) | -1% | . | 15% | -9% | 2% | 37%
